Assay results from PubChem BioAssay (NCI).
The panel holds about 83,000 compounds, 20% with a hit somewhere; the sample as a whole holds those more often.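 In brief: 96-well plates, 48 h treatment, single concentration, percent growth endpoint.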 Activity calls are given as the source filed them. Rule for the calls: active = growth percent below 10; inactive = the rest.

How the values were obtained:
Assay in all cases: NCI-60 one-dose screen, 48 h (100 = growth as untreated, 0 = no growth, -100 = all killed)
Conditions in all cases: 10 µM unless noted
RPMI-8226 leukemia = test system: RPMI-8226 leukemia
OVCAR-8 ovarian = test system: OVCAR-8 ovarian
OVCAR-5 ovarian = test system: OVCAR-5 ovarian
OVCAR-4 ovarian = test system: OVCAR-4 ovarian
SK-OV-3 ovarian = test system: SK-OV-3 ovarian
IGROV1 ovarian = test system: IGROV1 ovarian
OVCAR-3 ovarian = test system: OVCAR-3 ovarian
HS 578T breast = test system: HS 578T breast
NCI/ADR-RES ovarian = test system: NCI/ADR-RES ovarian
T-47D breast = test system: T-47D breast
BT-549 breast = test system: BT-549 breast
MDA-MB-435 melanoma = test system: MDA-MB-435 melanoma
SW-620 colon = test system: SW-620 colon
MCF7 breast = test system: MCF7 breast
HCT-116 colon = test system: HCT-116 colon
HCC-2998 colon = test system: HCC-2998 colon
KM12 colon = test system: KM12 colon

Measured: growth

COc1ccc2oc3c(C)c4c(c(C)c3c2c1)C(=O)N(Cc1ccccc1)C4=O
inactive: RPMI-8226 leukemia 100% | OVCAR-8 ovarian 91.2% | OVCAR-5 ovarian 99.9% | OVCAR-4 ovarian 90.7% | SK-OV-3 ovarian 103% | IGROV1 ovarian 94.6% | OVCAR-3 ovarian 89.3% | HS 578T breast 85.5% | NCI/ADR-RES ovarian 95.3% | T-47D breast 95% | BT-549 breast 96.1% | MDA-MB-435 melanoma 99.2% | SW-620 colon 78.3% | MCF7 breast 95.5% | HCT-116 colon 65.5% | HCC-2998 colon 102% | KM12 colon 97.4%

Cc1ccc(Nc2ccc(Nc3ccc(C)cc3)c3c2C(=O)c2cccc(O)c2C3=O)cc1
inactive: RPMI-8226 leukemia 88.7% | OVCAR-8 ovarian 97.8% | OVCAR-5 ovarian 82.1% | OVCAR-4 ovarian 105% | SK-OV-3 ovarian 87.5% | OVCAR-3 ovarian 121% | HS 578T breast 99% | NCI/ADR-RES ovarian 99.8% | T-47D breast 104% | BT-549 breast 113% | MDA-MB-435 melanoma 104% | SW-620 colon 99.4% | MCF7 breast 87.6% | HCT-116 colon 99% | HCC-2998 colon 109% | KM12 colon 92.7%
active: IGROV1 ovarian -12.9%

COc1cc(/C=N/NC(=O)Cn2c(C(C)C)nc3ccccc32)ccc1O
inactive: RPMI-8226 leukemia 87% | OVCAR-8 ovarian 98.8% | OVCAR-5 ovarian 94.6% | OVCAR-4 ovarian 108% | SK-OV-3 ovarian 100% | IGROV1 ovarian 91.1% | OVCAR-3 ovarian 108% | HS 578T breast 98.2% | NCI/ADR-RES ovarian 99.3% | T-47D breast 94% | BT-549 breast 100% | MDA-MB-435 melanoma 100% | SW-620 colon 95.7% | MCF7 breast 95.1% | HCT-116 colon 82.4% | HCC-2998 colon 103% | KM12 colon 97.6%

O=C(c1ccccc1)c1c(/C=C/c2ccccc2)nc2ccccc2c1/C=C/c1ccc(Br)cc1
inactive: RPMI-8226 leukemia 104% | OVCAR-8 ovarian 102% | OVCAR-5 ovarian 103% | OVCAR-4 ovarian 88% | SK-OV-3 ovarian 96.3% | IGROV1 ovarian 103% | OVCAR-3 ovarian 89.4% | HS 578T breast 91.3% | NCI/ADR-RES ovarian 102% | T-47D breast 95.4% | BT-549 breast 111% | MDA-MB-435 melanoma 99.7% | SW-620 colon 98.3% | MCF7 breast 82.7% | HCT-116 colon 87.8% | HCC-2998 colon 115% | KM12 colon 98.7%

Cc1ccc(S(=O)(=O)NCC[C@@H]2C[C@H]2c2cc3ccccc3s2)cc1
inactive: RPMI-8226 leukemia 83.4% | OVCAR-8 ovarian 97.3% | OVCAR-5 ovarian 106% | OVCAR-4 ovarian 78.3% | SK-OV-3 ovarian 107% | IGROV1 ovarian 101% | OVCAR-3 ovarian 101% | HS 578T breast 91.5% | NCI/ADR-RES ovarian 96.9% | T-47D breast 77.9% | BT-549 breast 102% | MDA-MB-435 melanoma 104% | SW-620 colon 103% | MCF7 breast 93.7% | HCT-116 colon 93.8% | HCC-2998 colon 106% | KM12 colon 96.1%

CCc1ccccc1-n1c(N)c(C#N)c(-c2ccc(N(C)C)cc2)c(C#N)c1=O
inactive: RPMI-8226 leukemia 74.7% | OVCAR-8 ovarian 101% | OVCAR-5 ovarian 97% | OVCAR-4 ovarian 99% | SK-OV-3 ovarian 107% | IGROV1 ovarian 90.8% | OVCAR-3 ovarian 97% | HS 578T breast 92.2% | NCI/ADR-RES ovarian 94.8% | T-47D breast 80% | BT-549 breast 85.5% | MDA-MB-435 melanoma 100% | SW-620 colon 93% | MCF7 breast 94.9% | HCT-116 colon 94.1% | HCC-2998 colon 104% | KM12 colon 97.6%

COc1ccc2[nH]c(O)c(C(=Nc3ccc(N(C)C(=O)CN4CCN(C)CC4)cc3)c3ccccc3)c2c1
active: SK-OV-3 ovarian 5.77% | HS 578T breast -16.8%
inactive: RPMI-8226 leukemia 38.8% | OVCAR-8 ovarian 43.9% | OVCAR-5 ovarian 49.2% | OVCAR-4 ovarian 47.1% | IGROV1 ovarian 22.5% | OVCAR-3 ovarian 75.9% | NCI/ADR-RES ovarian 82.2% | T-47D breast 53.4% | BT-549 breast 35.8% | MDA-MB-435 melanoma 42.3% | SW-620 colon 16.8% | MCF7 breast 29% | HCT-116 colon 11.1% | HCC-2998 colon 34.3% | KM12 colon 18.2%

COc1cc(/C=N/n2c(CN3CCOCC3)nc3ccccc3c2=O)cc(OC)c1OC
inactive: RPMI-8226 leukemia 107% | OVCAR-8 ovarian 96.1% | OVCAR-5 ovarian 97.4% | OVCAR-4 ovarian 104% | SK-OV-3 ovarian 103% | IGROV1 ovarian 98.3% | OVCAR-3 ovarian 106% | HS 578T breast 105% | NCI/ADR-RES ovarian 101% | T-47D breast 94.4% | BT-549 breast 103% | MDA-MB-435 melanoma 102% | SW-620 colon 106% | MCF7 breast 99.4% | HCT-116 colon 94.5% | HCC-2998 colon 104% | KM12 colon 101%

O=C1CCC2=C3C4CCCCC4C(=O)C4CCCC(OC2C1)C34 (stereo unspecified)
active: RPMI-8226 leukemia -4.93% | OVCAR-8 ovarian 6.21% | IGROV1 ovarian -2.77% | OVCAR-3 ovarian -28.8% | NCI/ADR-RES ovarian 3.01% | BT-549 breast 7.09% | MDA-MB-435 melanoma -68% | SW-620 colon 4.34% | HCT-116 colon -7.43% | KM12 colon -2.73%
inactive: OVCAR-5 ovarian 108% | OVCAR-4 ovarian 22.1% | SK-OV-3 ovarian 78.4% | HS 578T breast 26.5% | T-47D breast 46.4% | MCF7 breast 12.8%

CCN1C(=O)N(CC)C2C1NN=c1s/c(=C\c3cccs3)c(=O)n12 (stereo unspecified)
active: OVCAR-3 ovarian -17.5% | NCI/ADR-RES ovarian -16.5% | MDA-MB-435 melanoma -31.8%
inactive: RPMI-8226 leukemia 37.7% | OVCAR-8 ovarian 16.9% | OVCAR-5 ovarian 41.3% | OVCAR-4 ovarian 53.2% | SK-OV-3 ovarian 45.6% | IGROV1 ovarian 27.4% | HS 578T breast 22.5% | T-47D breast 60.6% | BT-549 breast 19.8% | SW-620 colon 20.9% | MCF7 breast 19.9% | HCT-116 colon 15.4% | HCC-2998 colon 21% | KM12 colon 19.8%

CCOC(=O)c1c(/C=C/C(=O)O)nc2ccccc2c1/C=C/c1ccccc1
inactive: RPMI-8226 leukemia 10.9% | OVCAR-8 ovarian 31.2% | OVCAR-5 ovarian 57.4% | OVCAR-4 ovarian 60.5% | SK-OV-3 ovarian 93.6% | IGROV1 ovarian 52.1% | OVCAR-3 ovarian 13.3% | HS 578T breast 18.7% | NCI/ADR-RES ovarian 32.7% | T-47D breast 36.4% | BT-549 breast 19.1% | MDA-MB-435 melanoma 21.6% | SW-620 colon 30.1% | MCF7 breast 30.2% | HCT-116 colon 22.4% | HCC-2998 colon 35.1% | KM12 colon 19.7%

COc1ccc(-c2cc(-c3cc(OC)c(OC)c(OC)c3)c(C#N)c(N3CCOCC3)n2)cc1O
active: RPMI-8226 leukemia -23.8% | NCI/ADR-RES ovarian -51.5%
inactive: OVCAR-8 ovarian 56.3% | OVCAR-5 ovarian 20.5% | OVCAR-4 ovarian 89.6% | SK-OV-3 ovarian 81.2% | IGROV1 ovarian 59.3% | OVCAR-3 ovarian 27.4% | HS 578T breast 41.7% | T-47D breast 78.3% | BT-549 breast 48.3% | MDA-MB-435 melanoma 28.3% | SW-620 colon 23.1% | MCF7 breast 36.2% | HCT-116 colon 49.1% | KM12 colon 17.4%

CCN(CCNc1ccc(C)c2sc3ccccc3c(=O)c12)CC(C)(C)O
inactive: RPMI-8226 leukemia 13.5% | OVCAR-8 ovarian 87.1% | OVCAR-5 ovarian 79.4% | OVCAR-4 ovarian 95.7% | SK-OV-3 ovarian 76.3% | IGROV1 ovarian 79.4% | OVCAR-3 ovarian 103% | HS 578T breast 59.5% | NCI/ADR-RES ovarian 70.9% | T-47D breast 80.7% | BT-549 breast 93.4% | MDA-MB-435 melanoma 79% | SW-620 colon 73.6% | MCF7 breast 81.8% | HCT-116 colon 60% | KM12 colon 48.3%

COc1cc(C2CC(c3ccc(Nc4ccnc5cc(Cl)ccc45)cc3)=NN2C=O)cc(OC)c1OC (stereo unspecified)
inactive: RPMI-8226 leukemia 21.3% | OVCAR-8 ovarian 74% | OVCAR-5 ovarian 109% | OVCAR-4 ovarian 86.3% | SK-OV-3 ovarian 86.8% | IGROV1 ovarian 106% | HS 578T breast 26.2% | NCI/ADR-RES ovarian 73.4% | T-47D breast 83.2% | BT-549 breast 37% | MDA-MB-435 melanoma 30.5% | SW-620 colon 84% | MCF7 breast 46.3% | HCT-116 colon 13.5% | KM12 colon 68%
active: OVCAR-3 ovarian 2.55%

COc1ccc2nc(NNC(=O)c3cnccn3)c3cccn3c2c1
active: RPMI-8226 leukemia 0.953% | OVCAR-8 ovarian 5.98% | OVCAR-5 ovarian 4.68% | OVCAR-4 ovarian -7.44% | SK-OV-3 ovarian -1.5% | IGROV1 ovarian -35% | OVCAR-3 ovarian 1.47% | NCI/ADR-RES ovarian -13.4% | T-47D breast 0.223% | SW-620 colon 0.919% | MCF7 breast -31.6% | HCT-116 colon -26.5% | KM12 colon 4.7%
inactive: HS 578T breast 43.8% | BT-549 breast 12.7% | MDA-MB-435 melanoma 13.5% | HCC-2998 colon 37.4%

S=C(c1ccc2c(c1)OCO2)N1CCN(c2ccccc2Cl)CC1
inactive: RPMI-8226 leukemia 85.9% | OVCAR-8 ovarian 102% | OVCAR-5 ovarian 97.6% | OVCAR-4 ovarian 98.7% | SK-OV-3 ovarian 102% | IGROV1 ovarian 101% | OVCAR-3 ovarian 112% | HS 578T breast 107% | NCI/ADR-RES ovarian 99.7% | T-47D breast 94% | BT-549 breast 81.6% | MDA-MB-435 melanoma 99.9% | SW-620 colon 102% | MCF7 breast 103% | HCT-116 colon 92.3% | HCC-2998 colon 113% | KM12 colon 103%

CCc1ccccc1-n1c(-c2ccc(Cl)cc2)cc(-c2ccc(OC)cc2)c(C#N)c1=O
inactive: RPMI-8226 leukemia 78.5% | OVCAR-8 ovarian 102% | OVCAR-5 ovarian 94.7% | OVCAR-4 ovarian 90% | SK-OV-3 ovarian 103% | IGROV1 ovarian 80% | OVCAR-3 ovarian 100% | HS 578T breast 98.7% | NCI/ADR-RES ovarian 95.1% | T-47D breast 92.3% | BT-549 breast 154% | MDA-MB-435 melanoma 89% | SW-620 colon 104% | MCF7 breast 85.6% | HCT-116 colon 94.6% | HCC-2998 colon 109% | KM12 colon 87.7%

C[C@]12CC[C@@H]3c4cc(OC(F)F)c(O)cc4CC[C@H]3[C@@H]1CC[C@@H]2OS(N)(=O)=O
active: OVCAR-3 ovarian -0.18% | MDA-MB-435 melanoma 0.824%
inactive: RPMI-8226 leukemia 26.6% | OVCAR-8 ovarian 39.3% | OVCAR-5 ovarian 57.5% | OVCAR-4 ovarian 67.7% | SK-OV-3 ovarian 39.7% | IGROV1 ovarian 37.1% | HS 578T breast 32.5% | NCI/ADR-RES ovarian 12.5% | T-47D breast 47% | BT-549 breast 67.7% | SW-620 colon 31.2% | MCF7 breast 24.2% | HCC-2998 colon 47.5% | KM12 colon 18.9%
